High-throughput results from PubChem.
VACV mCherry inh: inhibitors of vaccinia virus infection (mCherry reporter signal); AID 720579; Potency, µM (top dose mostly 36.5 µM), without a hit: at the top dose activity change, negative = inhibition, actives largely listed as inhibitors; 310,000 compounds, 0.63% hits; Vaccinia virus mCherry reporter infection, fluorescence; calls by dose curve; tested in A549 cells; note: potency is the fitted concentration of half-maximal effect; % is set by controls: 0 for no effect and ±100 for the full control effect; nearly all actives have a fitted effect of over 35% in size
MARV entry inh: blocks Marburg virus binding to or entry into cells | 300,000 compounds, 1.8% hits | Marburg virus pseudotyped entry inhibition, cell reporter | AID 540276 | Potency, µM (top dose mostly 37.8 µM), without a hit: top-dose activity change, negative = inhibition, usual class: inhibitors; calls by dose curve; tested in HEK293 cells; note: potency is the fitted concentration of half-maximal effect; % is set by controls: 0 for no effect and ±100 for the full control effect
Shiga toxin inh: inhibitors of Shiga toxin in Vero cells | AID 2315 | 290,000 compounds, 9.2% hits | inhibition, % at 38.7 µM | Vero cells, Shiga toxin protein synthesis inhibition reporter; in the data active = inhibition mostly above about 28%, no sharp cut-off; inactive = mostly below about 43%; note: 0% is about no effect
VACV Venus inh: vaccinia inhibition (Venus reporter) | Potency, µM (series often up to 36.5 µM), for the others: at the highest dose activity change, negative = inhibition, most hits filed as inhibitors | 330,000 compounds, 0.46% hits | AID 720580 | Vaccinia virus Venus reporter expression, fluorescence; calls by dose curve; tested in A549 cells; note: potency is the fitted concentration of half-maximal effect; % is set by controls: 0 for no effect and ±100 for the full control effect; nearly all actives have a fitted effect of over 30% in size
Cycloheximide cs: affects cycloheximide protein synthesis inhibition readout, counter-screen; cell reporter, cycloheximide protein synthesis inhibition counterscreen; max response, %; 300,000 compounds, 12% hits; AID 2314; in the data active = max response mostly above about 13%, no sharp cut-off; inactive = mostly below about 14%; note: read at 38.3 µM for the half of the compounds with a filed dose; 0% is about no effect
Lassa entry inh: Lassa virus entry inhibition. Potency, µM (doses to about 37.9 µM), for inactives: at the top dose activity change, negative = inhibition, actives largely listed as inhibitors. 300,000 compounds, 1.2% hits. Lassa virus pseudotype entry inhibition, cell reporter; calls by dose curve; tested in HEK293 cells; note: potency is the fitted concentration of half-maximal effect; % is set by controls: 0 for no effect and ±100 for the full control effect; nearly all actives have a fitted effect of over 50% in size
* marks the source's active call; other numbers are inactive results; i = inactive; ? = inconclusive; / = no result given; [ ] = remark or other dose. Shown is part of a subset that was picked to be rich in hits.

SMILES	VACV mCherry inh	MARV entry inh	Shiga toxin inh	VACV Venus inh	Cycloheximide cs	Lassa entry inh
Cc1ccnc(N2C(=O)c3cccc4c([N+](=O)[O-])ccc(c34)C2=O)c1	-8%	21µM*	-6	-5%	-1	?
COc1ccc(NC2=C(c3ccc(OC)cc3)C(=O)c3ccccc32)cc1	-18%	22%	-4	-1%	-2	0%
CCCCn1c(N)c(N(CC(C)C)C(=O)COC(=O)Cc2cccc(OC)c2)c(=O)[nH]c1=O	-18%	-15%	/	-18%	/	-22%
CCC(C)C(=O)Nc1nccs1 (stereo not given)	i	-1%[46.1 µM]	37	-6%	16*	9%
COc1cc(Nc2nc3c(S(=O)(=O)c4ccc(C)c(C)c4)nnn3c3ccsc23)cc(OC)c1	-12%[7.34 µM]	/	/	-16%[7.34 µM]	/	-5%[46.1 µM]
O=C(Nc1ccccc1C(F)(F)F)c1noc2c1CCCCC2	-3%	?	/	-2%	/	23%[46.1 µM]
O=C(O)c1ccc(NC(=S)Nc2ccccc2)cc1	i	?	-14	-13%	16*	9%
COc1ccc(NC(=O)n2ncc3c(C)cccc32)cc1OC	/	/	63*	/	36*	/
Cc1ccc(-c2nc(N3CCOCC3)sc2C(=O)N2CCCCC2)cc1	i	-27%	-8	-6%	-3	9%
COCCC(=O)N1CCCC(C(=O)c2ccc(Oc3ccccc3)cc2)C1 (stereo not given)	i	?	-17	-13%	14	?
O=C(N/N=C1\CCc2ccccc21)c1ccccc1O	-18%	5µM*	80*	-14%	49*	?
COC1=C/C(=C/c2c(N)n3c(nc2=O)sc2cc(S(C)(=O)=O)ccc23)C=CC1=O	/	/	23	/	9	/
Cc1ccc(NC(=O)CSc2nnc(-c3ccco3)c(-c3ccco3)n2)cc1	?	-16%	1	?	15	2.8µM*
O=[N+]([O-])c1ccc(S(=O)(=O)NCCN2CCOCC2)cc1	i	0%[46.1 µM]	51*	-2%	2	1%
CCc1ccc(OCC(=O)Nc2ccncc2)c(Br)c1	-12%	?	/	-16%	30*	-11%[46.1 µM]
Cc1nc2cc(-c3sccc3-n3cccc3)nn2c(C)c1C	-22%	?	60*	-7%	34*	-2%
N/C(CS(=O)(=O)c1ccccc1)=N\OC(=O)c1ccc(F)cc1	-15%	?	109*	-12%	28*	29%[46.1 µM]
CCS(=O)(=O)NCc1c(C)ncc2c1CCN(C(=O)c1ccc(F)cc1)C2	-27%	/	/	-22%	/	/
O=C(CSc1nncs1)NC(=O)Nc1ccc2c(c1)OCCO2	/	/	59*	/	45*	/
CC1(CCc2ccccc2)NC(=S)N(c2ccccc2)N1 (stereo not given)	-15%	1%	42*	-8%	40*	?
c1cncc(-c2nc(Oc3ccc(-c4nnco4)cc3)c3c4c(sc3n2)CCCC4)c1	/	5%	20	/	15	/
Cn1ccnc1SCc1cn2ccccc2n1	/	-15%	82*	-11%	30*	?
N#Cc1nc(-c2cccs2)oc1NCc1ccccc1Cl	-4%	?	86*	-24%	18*	1%
Cc1ccc2c(c1)CN(C(=O)CC(c1ccccc1)c1ccco1)CC(C)O2 (stereo not given)	?	/	/	-26%	/	/
Cc1ccc(Cl)cc1NC(=O)C(=O)N1CCCCC1	i	/	23	-9%	-3	/
SMILES	VACV mCherry inh	MARV entry inh	Shiga toxin inh	VACV Venus inh	Cycloheximide cs	Lassa entry inh
C/C=C/c1ccc(OCCCn2cncn2)c(OC)c1	-4%	?	27	-9%	11*	1%
Cc1ccc(SCC(=O)O/N=C(\N)c2cccnc2)cc1	-9%	-3%	27	-18%	17*	13%
Cc1ccc(NS(=O)(=O)c2cccc(C(=O)N/N=C/c3c(C)nn(-c4ccccc4)c3N3CCCC3)c2)c(C)c1	-3%	-44%	-6	?	6	?
COc1cccc(CCNc2ncnc3sc(C(=O)N4CCOCC4)c(C)c23)c1	i	/	/	-15%	/	/
CS(=O)(=O)NCCc1csc2nc(-c3ccccc3)nn12	-7%	/	/	-3%	/	-14%[46.1 µM]
CCOc1ccc(CCNC(=O)c2sc3ncccc3c2-n2cccc2)cc1OCC	-11%	/	/	-11%	/	?
CCc1nc(SCc2ccc(F)cc2)n[nH]1	-14%	0%[46.1 µM]	88*	-1%	31*	-1%[46.1 µM]
Cc1ccc2nc3n(c(=O)c2c1)CCCCC3	-24%	17%	53*	-18%	31*	9%
CCOC(=O)C1(Cc2ccc(OC)cc2)CCN(C(=O)CCn2cccn2)CC1	-9%	5%[46.1 µM]	88	-11%	30*	10%
COC(=O)C(C)(C)ONC(=O)Nc1ccc(C)cc1	-9%	?	43*	0%	21*	26%
CCC(=O)N1c2ccc(S(=O)(=O)CCC(=O)NCc3ccc(OC)cc3)cc2CC1C (stereo not given)	3%	5%[46.1 µM]	/	-2%	/	-24%[46.1 µM]
Cc1ccccc1-n1ccnc1SCC(=O)Nc1cccc(S(=O)(=O)NC2=NCCC2)c1	-18%	2%	/	-10%	/	?
Cc1cccc(NC(=S)NCCC(C)C)c1	-14%	1.5µM*	25	-5%	20*	?
CCCCNC(=O)c1cc(-c2ccc(F)cc2)on1	/	?	52*	/	35*	?
N/C(=N\NC(=O)c1sccc1OCc1ccc(Cl)cc1Cl)c1ccccn1	?	8.9µM*	-5	?	3	?
CN(C)S(=O)(=O)c1ccc(Cl)c(C(=O)Nc2nc3ccccc3[nH]2)c1	-7%	-26%[46.1 µM]	20	-15%	12	?
CCCC(=O)c1ccc(N2CCN(S(=O)(=O)c3ccccc3)CC2)c(F)c1	-13%	?	-5	-12%	1	3%
CC(C)C1N=C(c2ccc3c(c2)OCO3)CC(c2ccccc2O)N1 (stereo not given)	/	/	79*	/	39*	/
C=CCNC(=S)Nc1sc2c(c1C(N)=O)CCCC2	i[7.34 µM]	2%[46.1 µM]	56	-3%[7.34 µM]	15*	0%
Cc1ccccc1-c1nnc(-c2ccc(Cl)cc2)o1	-1%	?	104*	4%	58*	?
Cc1cccc(C)c1NC(=O)Cn1cc(S(=O)(=O)Cc2ccc(F)cc2)c2ccccc21	i	/	/	-14%	/	-5%[46.1 µM]
COc1ccc(OC)c(N/C=C/C(=O)c2ccc(OC)c(OC)c2)c1	-5%	11%	55	?	15*	?
N#C/C(=C/Nc1ccccc1)c1ccsc1	/	-38%	42*	-17%	27*	-13%
CCn1c(NCc2cc(OC)ccc2OC)nc2ccccc21	/	-9%	69*	/	30*	-21%
O=C1C(C=NC2CC2)=C(O)c2ccccc21	/	21%	57*	-8%	37*	?
SMILES	VACV mCherry inh	MARV entry inh	Shiga toxin inh	VACV Venus inh	Cycloheximide cs	Lassa entry inh
COC(=O)c1c(C)oc2ccc(N(C(=O)c3ccncc3)S(=O)(=O)c3ccccc3)cc12	/	?	-13	?	-4	?
Cc1ccc(NC(=O)c2c(C)nn(-c3ccccc3)c2Cl)cc1	-16%	22%	66*	-12%	35*	-15%
CC(C)(C)OC(=O)N1CCCC(C(=O)Nc2ccc(C(=O)N3CCCC3)cc2)C1 (stereo not given)	i	?	/	-11%	/	/
CCOC(=O)CN1C(=O)[C@]2(O[C@H](COc3ccccc3)CC3=CCCC32)c2c(Br)cccc21 (stereo not given in full)	/	5%[14.2 µM]	/	/	/	?
N/C(=N\OC(=O)Cc1cccs1)c1ccccc1	/	3%	59*	/	28*	28%
O=C(NCc1ccccc1Cl)c1ccc(-n2cnc3cccnc32)cc1	-9%	/	/	6%	/	7%[46.1 µM]
O=C(Nc1ccc(O)cc1)c1ccc(NC(=O)C2CCCO2)cc1 (stereo not given)	/	/	7	/	8	/
